Screening results as filed in PubChem BioAssay.
The entries come from a sample that favours hits as a whole.
Pf Dd2 growth – qHTS Primary assay for Inhibitors of Plasmodium falciparum Dd2 growth in vitro. P. falciparum Dd2 growth, SYBR Green, 72 h. Potency, µM (doses to about 28.9 µM), usual class: inhibitors. AID 1347417, 2020. 120,000 tested, 4.3% active; active means well fitted inhibition curve with a large enough effect; further: nearly all actives have a fitted effect of over 65% in size
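Infected erythrocytes (Dd2, 0.3% parasitemia, 2.5% hematocrit final) are added to compound in RPMI-1640/Albumax II medium, grown 72 h at 37C in low oxygen, then lysed with saponin/Triton-X containing SYBR Green and read by fluorescence.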
Each line names hits and unclear results; the compound was inactive in the other large screens.

CCOc1cccc(CN2C[C@@H]3C(=O)N(CCCN4CCCC4=O)C(=O)[C@@H]3C2)c1	none
CN(CCNC(=O)CCC[C@H]1NC[C@@H]2CC1CN(Cc1ccccc1)C2)C1CCCCC1	none
CCOc1ccc(-n2nc3ccc(NC(=O)c4ccc(C)cc4C)cc3n2)cc1	none
CC(=O)NC1(C)CCN(Cc2ccc(-c3cccc4ncccc34)cc2)C1 (stereo not drawn)	none
Cc1nc(CN2CCN(CC3(O)CNCCOC3)CC2)cs1 (stereo not drawn)	none
N#Cc1cccc(NC(=S)N[C@H]2CO[C@H]3[C@@H]2OC[C@@H]3n2nnnc2Oc2ccc3c(c2)OCO3)c1	none
CCCC(=O)N1Cc2ccccc2CC2(CCCN(CCC)C2)C1 (stereo not drawn)	Pf Dd2 growth 8.9µM
Cc1ccc(F)cc1S(=O)(=O)N1CCC(CC(=O)NCc2ccccc2)C1 (stereo not drawn)	none
CCCN(CC1CCOC1)C(=O)Nc1cccc(CC)c1 (stereo not drawn)	none
COc1cccc(CN2CCOc3ccc(C(=O)NCc4ccc(C)cc4)cc3C2)c1	none
Cn1c2c(c3ccccc31)CN(C(=O)Nc1ccccc1F)CC2	Pf Dd2 growth 11µM
NCc1cccc(-c2ccccc2F)c1	Pf Dd2 growth 11µM
OC1(CN2CCN(C(c3ccccc3)c3ccccc3)CC2)CNCCOC1 (stereo not drawn)	Pf Dd2 growth 6.3µM
Cc1c(-c2ccc(Cl)cc2)c(=O)oc2c(CN3CCOCC3)c(O)ccc12	Pf Dd2 growth 5.62µM
CCNc1ncc(-c2nc3cc(S(=O)(=O)NC(C)C)ccc3n2C(C)C)cn1	none
COc1ccc(S(=O)(=O)N2CCOC[C@H](Oc3ccccc3)C2)cc1	none
O=C1CCCCC(C(=O)NCC2CCCCC2)N1 (stereo not drawn)	none
CC(C)n1c(CCNC(=O)CC[C@H]2NC(=O)c3ccccc3NC2=O)nc2ccccc21	none
CCCCNC(=O)CC(c1cccc(OC)c1)c1c[nH]c2ccccc12 (stereo not drawn)	none
CCC(CC)C(=O)NC[C@@H]1C=C(C)[C@H](Cc2nc3ccc(F)cc3[nH]2)C[C@H]1C(C)C	none
Cc1ccc(Cn2c(C3CCN(C(=O)c4cccc(Cl)c4)CC3)n[nH]c2=O)cc1	none
CN(C)c1cc(=O)c2ccnc(-c3ccc(N4CCOCC4)cc3)c2o1	none
N#Cc1ccc(C(=O)N2CCC3(CC2)NC(=O)N(Cc2ccc(Cl)cc2)C3=O)cc1	none
COc1cccc([C@@H]2CN(CC3CCOCC3)C[C@H]2C(=O)O)c1OC	none
O=C1c2ccccc2-c2onc3c(NCCO)cc(NC4CCCCC4)c1c23	Pf Dd2 growth 8.91µM
O=S(=O)(c1ccccc1)c1nc(-c2cccs2)oc1N1CCCCC1	none
Cc1nnc([C@@H]2CC(F)(F)CN2C(=O)c2ccc3ncccc3c2)o1	none
COC(=O)Cc1c(C)c2ccc3c(c2oc1=O)CN(Cc1ccccc1Cl)CO3	Pf Dd2 growth 7.1µM
COc1cccc(C(=O)NC2CCN(c3cc(C(F)(F)F)nc(C)n3)CC2)c1OC	Pf Dd2 growth 11µM
CNC(=O)[C@@H]1C[C@H](Oc2ccccc2)CN1C(=O)c1cnccn1	none
CCCc1nc2sc3c(N4CCCCC4)ncnc3c2c2c1CCCC2	none
COc1ccc(OC)c(CNC(=O)c2c(C)oc3ncn(CC(C)C)c(=O)c23)c1	Pf Dd2 growth 10µM
CCOc1ccc(C(=O)N2CCC[C@H]2c2nc(-c3ccc(OC)c(OC)c3)no2)cc1	none
COCC(=O)NC[C@@H]1C=C(C)[C@H](Cc2nc3ccc(Cl)cc3[nH]2)C[C@H]1C(C)C	Pf Dd2 growth 2.51µM
O=C(NCc1ccc(F)cc1)C1CCN(c2cn[nH]c(=O)c2)C1 (stereo not drawn)	none
CCn1cc(S(=O)(=O)N2CC[C@H](c3nc(C)no3)[C@H](NC(=O)C3CC3)C2)cn1	none
O=C(Cc1cccs1)N1CCC(c2n[nH]c(=O)n2Cc2ccc(F)cc2)CC1	none
CN(CCc1nc2ccc(Cl)cc2[nH]1)c1cc(C2CC(O)C2)nc(N)n1 (stereo not drawn)	none
O=C(CC(F)(F)F)N1CCC(N2C(=O)C(O)C23CCCCC3)CC1 (stereo not drawn)	none
COc1ccc(N2CC(c3noc(-c4cccc(F)c4)n3)CC2=O)cc1 (stereo not drawn)	none
COc1cccc(C(=O)NC2CCN(c3cc(C(F)(F)F)nc(C)n3)CC2)c1	none
COC[C@@H]1[C@H](C(=O)Nc2cc(OC)ccc2OC)CCC(=O)N1C	none
COc1ccc(C(=O)N[C@@H]2CCC[C@@H]2C(=O)Nc2cc(F)ccc2C)cn1	none
Cc1ccc(-c2nc(C3CC(=O)N(C4CCCCC4)C3)no2)cc1C (stereo not drawn)	none
CCC1CCCCN1C(=O)CSc1nc(-c2ccc(OC)c(OC)c2)cc(C(F)(F)F)n1 (stereo not drawn)	none
Cn1c(Cn2cccn2)nnc1C1CC(NC(=O)c2cnco2)C1 (stereo not drawn)	none
CC1(c2noc(-c3ccccn3)n2)CCN(C(=O)CCC(=O)N2CC(=O)Nc3ccccc32)CC1	none
O=C(Nc1ccc2c(c1)N(C1CCCC1)C(=O)c1ccccc1S2)c1ccccc1	none
CCn1cc(S(=O)(=O)N2CCCC(c3nn[nH]n3)C2)cn1 (stereo not drawn)	none
Cc1nn(C)c(C)c1CCC(=O)N1C[C@@H](Oc2cccnc2)C[C@H]1C(=O)NC1CC1	none
CC(C)NC(=O)N1CCCCCNC(=O)CC1c1ccccc1 (stereo not drawn)	none
C[S+](=O)([O-])N1CC2(CCCN2CC2CCCCC2)Cc2ccccc21 (stereo not drawn)	Pf Dd2 growth 8.91µM
COc1ccccc1-c1nc(C2CC(=O)N(C3CCCCC3)C2)no1 (stereo not drawn)	none
CCN(CC)C1CCOC2(CCN(C(=O)C3CC3)CC2)C1 (stereo not drawn)	none
COc1cccc(CN2CCCCCCNC(=O)CC2c2ccccc2)c1OC (stereo not drawn)	Pf Dd2 growth 7.94µM
Cc1ccc(CNC(=O)[C@H]2CCC[C@H]2NC(=O)c2ccncc2)o1	none
CCN(CC)C(=O)c1sc2c(c1C)c(=O)n(-c1ccc(C)c(C)c1)c(=O)n2Cc1cccc(Cl)c1	none
O=C(c1ccccc1F)N1CCn2c(nn(-c3ccc(F)cc3F)c2=O)C1	none
O=C(NCCc1ccccc1)N(C1CCOCC1)C1CCN(Cc2ccsc2)CC1	none
COc1ccc(-n2nc(C3CCCN(C(=O)Cc4cccc(Cl)c4)C3)[nH]c2=O)cc1 (stereo not drawn)	none
O=C(O)C1=NOC2CN(CC3CCOCC3)CC12 (stereo not drawn)	none
Cc1ccccc1S(=O)(=O)N1CCC(CCC(=O)NC2CC2)CC1	none
CSc1ccc(-c2nc3cc(C)ccn3c2Nc2ccc(C)cc2)cc1	none
Cc1ccc(-n2c(/C=C/c3ccc(Br)s3)nc3ccccc3c2=O)cc1	none
COC(=O)c1c(NC(=O)COc2cc(C)c(Cl)c(C)c2)sc2c1CCCC2	none
COc1ccc(C(CNC(=O)COc2ccc(C)c(C)c2)N2CCCCC2)cc1 (stereo not drawn)	Pf Dd2 growth 11µM
CC[C@@H]1[C@@H](NC(=O)C2(c3ccc(S(C)(=O)=O)cc3)CCC2)[C@@H]2CCO[C@H]12	Pf Dd2 growth 8.9µM
Cc1ccc(Cn2c(=O)n(-c3ccccc3)c(=O)c3ccc(C(=O)NCc4ccco4)cc32)cc1	none
CCc1ccccc1-n1nc(-c2c(C)nc3scc(CC(=O)NCc4ccco4)n3c2=O)cc1C	none
CN(C)C(=O)c1ccn2cncc2c1	none
CCOc1ccc(CC(=O)NCCc2csc(-c3ccc(C)cc3)n2)cc1	Pf Dd2 growth 10µM
